According to PubChem BioAssay AID624331 (National Center for Advancing Translational Sciences (NCATS), 2012):
Inconclusive results are not listed. Entries that show only a call come without a potency. Calls of active or inactive are those of the source. The call rests on the fitted dose curve; in most records, active means well fitted activation curve with a large enough effect; inconclusive means small, poorly fitted or top-dose-only effect; inactive means no such curve, though single readings can be large or run the other way.

Experiment: qHTS assay for re-activators of p53 using a Luc reporter: Hit Validation with no p53 Expressed
Details: p53-null cells, luciferase reporter counter-screen; series mostly up to 46.1 µM
Procedure, shortened: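 Without p53 expression, cells (1000/well, Opti-MEM + 10% FBS) were exposed 24 h at 37 deg C to compounds in a 1:5 series from 10 mM stock (top 46.1 µM in well). Luminescent signal read 10 min after Amplite addition; actives flag unspecific activation.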

Compound | Potency
COc1ccc(C(C#N)N2N=C(c3ccccc3)CC2c2ccccc2)cc1OC (centres undefined) | inactive
CCOc1ccc(-c2cnc3ccccc3n2)cc1 | inactive
O=C(c1cnn(-c2ccccc2)c1)c1ccccc1O | inactive
Cc1ccc(CCc2nnc(SCC(=O)Nc3cccc(Cl)c3)n2-c2ccccc2)o1 | inactive
O=C(Cc1ccccc1)NCc1ccc(F)cc1 | inactive
COCCNc1nc2sc3c(c2c(=O)n1Cc1ccco1)CCCCC3 | inactive
Cc1ccc(-c2nnc(N(C)C(=O)C3CCCO3)s2)cn1 (centres undefined) | inactive
Cc1cc(Oc2ccccc2)nc(-c2ccccc2O)n1 | inactive
O=C(NCCCNC1CCCCC1)c1ccc(/C=N/O)nc1 | inactive
NNc1nc(NCc2ccccc2)nc(N2CCOCC2)n1 | inactive
Cn1ncc([N+](=O)[O-])c1C(=O)Nc1ccc(C2CCCCC2)cc1 | inactive
Cc1cc(-c2nnc(SCc3ccccn3)o2)no1 | inactive
O=C(CSc1nnc(-c2ccc(F)cc2)c2ccccc12)Nc1ccccc1 | inactive
CCOc1ccc(N/C=C/C(=O)c2ccccc2)c([N+](=O)[O-])c1 | inactive
CCOc1cccc(-c2nc3cc(C)ccc3o2)c1 | inactive
CC(C)NC(=S)N1CCN(S(C)(=O)=O)CC1 | inactive
COc1ccc2nc(NC(=O)Nc3ccccc3OC)sc2c1 | inactive
Cc1cccc(NC(=O)/C=C/c2ccc(Cl)cc2)n1 | inactive
CC(C)C(=O)NC(c1cccs1)c1cc([N+](=O)[O-])c2cccnc2c1O (centres undefined) | inactive
O=C(NN=C1CCCCCC1)c1cccs1 | inactive

Compound | Potency
CCOC(=O)c1c(NC(=O)C2COc3ccccc3O2)sc2c1CCN(Cc1ccccc1)C2 (centres undefined) | inactive
CCc1ccc2[nH]c(=O)c(CN(CCN3CCCC3)C(=O)NC3CCCCC3)cc2c1 | inactive
O=C(COC(=O)c1ccc(F)cc1)NC1CC1 | inactive
COc1ccc(-c2nsc3c(N4CCCC4)ncnc23)cc1 | inactive
CC(C)CC(NC(=O)C1CCC(=O)N1)C(=O)NC(CC(C)C)C(=O)N1CCCC1C(N)=O (centres undefined) | inactive
O=C(c1ccco1)n1c(=S)nc2ccccn21 | inactive
Cc1ccnc(NC(=O)c2sc3cc(Cl)ccc3c2Cl)c1 | inactive
Cc1ccc(NC(=O)C2CCCO2)cc1[N+](=O)[O-] (centres undefined) | inactive
Cc1ccc(NC(=O)Nc2ccccc2)c(Br)c1 | inactive
Nc1c(C(=O)CSc2ccccn2)c(=O)[nH]c(=O)n1C1CC1 | inactive
Cc1cc(C)n2cc(CSc3nc4ccccc4s3)nc2n1 | inactive
CCS(=O)(=O)NCCc1csc(-c2ccccc2)n1 | inactive
O=C(CCc1nc(-c2ccccc2F)no1)NC1CCCCCC1 | inactive
CCCCOC(=O)c1ccc(NC(=O)CSc2nncn2C)cc1 | inactive
COC(=O)CSc1nc2cc(OC)ccc2cc1C#N | inactive
c1ccc2oc(C3=NNC(=NC4CC4)SC3)cc2c1 | inactive
O=C(N/N=C(\c1ccccc1)c1ccccn1)c1ccccc1Cl | inactive
O=C(O)C1CC(=O)N(c2ccc(Br)cc2)C1 (centres undefined) | inactive
Clc1ccc(Nc2nc(-c3cccs3)cs2)nc1 | inactive
